The values below come from ChEMBL document CHEMBL1961873, “Compounds: GSK PKIS; Assays: Nanosyn kinase panel” (2012).

In this assay the test system is Epidermal growth factor receptor (Homo sapiens), P00533 [T790M]. The conditions noted are these: at 0.1 µM.
Chain of Epidermal growth factor receptor (Homo sapiens), P00533 [T790M] (P00533 whole entry T790M): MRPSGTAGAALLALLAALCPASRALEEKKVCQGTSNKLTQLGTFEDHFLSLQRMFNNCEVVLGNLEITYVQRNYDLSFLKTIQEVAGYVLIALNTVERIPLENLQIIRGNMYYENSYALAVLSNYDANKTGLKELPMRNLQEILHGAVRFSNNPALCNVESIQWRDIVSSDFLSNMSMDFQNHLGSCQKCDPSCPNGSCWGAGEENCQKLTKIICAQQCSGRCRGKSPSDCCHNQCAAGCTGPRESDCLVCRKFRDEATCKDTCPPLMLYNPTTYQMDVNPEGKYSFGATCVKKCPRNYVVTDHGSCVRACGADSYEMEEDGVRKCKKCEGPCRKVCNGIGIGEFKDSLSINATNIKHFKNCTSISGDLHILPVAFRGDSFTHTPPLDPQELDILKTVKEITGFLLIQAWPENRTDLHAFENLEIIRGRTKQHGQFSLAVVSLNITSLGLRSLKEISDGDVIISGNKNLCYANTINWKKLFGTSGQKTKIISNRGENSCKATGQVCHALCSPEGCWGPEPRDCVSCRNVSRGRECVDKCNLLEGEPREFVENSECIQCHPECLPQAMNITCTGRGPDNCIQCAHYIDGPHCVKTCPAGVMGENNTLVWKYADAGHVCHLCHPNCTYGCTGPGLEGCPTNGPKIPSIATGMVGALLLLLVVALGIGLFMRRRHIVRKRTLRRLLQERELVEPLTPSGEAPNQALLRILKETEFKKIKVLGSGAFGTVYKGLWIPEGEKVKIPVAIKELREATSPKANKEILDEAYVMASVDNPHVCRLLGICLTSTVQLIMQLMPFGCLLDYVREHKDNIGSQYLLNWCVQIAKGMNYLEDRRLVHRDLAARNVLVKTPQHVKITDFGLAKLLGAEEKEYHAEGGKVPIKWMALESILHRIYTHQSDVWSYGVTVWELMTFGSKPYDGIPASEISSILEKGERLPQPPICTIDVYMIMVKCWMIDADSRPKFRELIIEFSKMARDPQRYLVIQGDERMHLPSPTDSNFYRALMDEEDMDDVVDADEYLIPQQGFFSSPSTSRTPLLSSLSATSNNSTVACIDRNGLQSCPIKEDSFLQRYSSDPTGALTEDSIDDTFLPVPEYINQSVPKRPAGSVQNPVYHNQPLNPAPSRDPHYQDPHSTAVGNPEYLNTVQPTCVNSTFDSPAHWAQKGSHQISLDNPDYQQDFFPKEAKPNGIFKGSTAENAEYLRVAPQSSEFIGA
The inhibition is the drop in the measured response relative to a control, in per cent. Take `CNC(=O)c1cccc(C#Cc2cncnc2Nc2ccc(OCc3cccc(F)c3)c(Cl)c2)c1`: the inhibition was 1.03%.

Regarding `Fc1ccc(-c2cc(-c3c[nH]nc3-c3ccccn3)ccn2)cc1`, the inhibition was 3.06%.

Regarding `CN1CCC(n2cnc(-c3ccc(F)cc3)c2-c2ccnc(Nc3ccccc3)n2)CC1`, the inhibition came out at 1.19%.

With `CCn1c(-c2nonc2N)nc2c(C#CC(C)(C)O)ncc(OC3CCNCC3)c21`, the inhibition is -0.25%.

Turning to `COc1cccc(-c2c[nH]c3c(N/N=C/c4ccncc4)ncnc23)c1`, the inhibition came to 1.02%.

On to `Cc1ccc2c(-c3ccnc(Nc4ccccc4)n3)c(-c3ccc(F)cc3)nn2n1`, for which the inhibition stood at 8.63%.

Regarding `COC(=O)Nc1nc2ccc(Oc3ccc(NC(=O)Nc4cccc(Cl)c4)cc3)cc2[nH]1`, the inhibition was -1.18%.

As to `COc1ccc(-c2cc(-c3c[nH]nc3-c3ccccn3)ccn2)cc1`, the inhibition stood at 2.05%.

Consider `COc1cc(/C=N/Nc2ncnc3[nH]ncc23)ccc1O`, for which the inhibition came out at 1.39%.

For `[O-][S+]1CCN(Cc2ccc(-c3ccc4ncnc(Nc5ccc(OCc6cccc(F)c6)c(Cl)c5)c4c3)o2)CC1`, the inhibition stood at 7.36%.

For `CCNC(=O)O[C@H]1CN[C@H](C#Cc2cc3ncnc(Nc4ccc(OCc5cccc(F)c5)c(Cl)c4)c3s2)C1`, the inhibition amounted to 2.9%.

Consider `CC1=C(C(=O)Nc2cc(Cl)c3[nH]ncc3c2)C(c2ccc(C(F)(F)F)cc2)CC(=O)N1` (centres undefined), for which the inhibition amounted to 1.57%.

Take `c1ccc(-c2nc3n(c2-c2ccc4c(c2)OCO4)CCC3)nc1`: the inhibition stood at 0.12%.

For `CCOc1ccc2c(-c3ccnc(Nc4cccc(C(F)(F)F)c4)n3)cnn2n1`, the inhibition was -0.02%.

For `CCN1CCC(CC(=O)Nc2n[nH]c3nnc(-c4cccc(F)c4F)cc23)CC1`, the inhibition is -0.06%.

Turning to `COc1ccc2[nH]c3c4[nH]c5ccc(OC)cc5c4c4c(c3c2c1)C(=O)NC4=O`, the inhibition turned out to be 3.67%.

As to `COc1ccc(-c2oc3ncnc(N)c3c2-c2ccc(NC(=O)Nc3cc(C(F)(F)F)ccc3F)cc2)cc1`, the inhibition was 1.19%.

As for `Fc1cccc(COc2ccc(Nc3ncnc4sc(-c5ccco5)cc34)cc2Cl)c1`, the inhibition is 1.83%.

For the compound `COc1cc(N2CCN(C(C)C)CC2)ccc1Nc1nc(Nc2ccc(F)cc2C(N)=O)c2cc[nH]c2n1`, the inhibition stood at 26.4%.

Regarding `CN(C)CCOc1ccc(-c2nc(-c3ccncc3)c(-c3ccc4c(c3)CC/C4=N\O)[nH]2)cc1`, the inhibition stood at 2.18%.

As to `NC(=O)c1sc(-n2cnc3ccc(C(F)(F)F)cc32)cc1OCc1ccccc1Br`, the inhibition came to 2.11%.

Regarding `Nc1nc(-c2cccc(Cl)c2)c(-c2ccc3ncccc3n2)s1`, the inhibition was found to be 3.5%.

With `CCCN1CCC(c2ccc(Nc3nc(Nc4cc(F)ccc4C(N)=O)c4cc[nH]c4n3)c(OC)c2)CC1`, the inhibition worked out at 30.4%.

With `CCn1cc(-c2ccnc3[nH]ccc23)c(-c2cccc(NC(=O)Nc3ccc(OCc4ccccc4)cc3)c2)n1`, the inhibition is -1.87%.

Consider `NS(=O)(=O)c1ccc(Nc2ncc(-c3ccccc3)o2)cc1`, for which the inhibition was 0.68%.

As for `CCCN(CCS(C)(=O)=O)Cc1ccc(-c2ccc3ncnc(Nc4ccc(OCc5cccc(F)c5)c(Cl)c4)c3c2)o1`, the inhibition was found to be 2.23%.

For `CCN(CC)S(=O)(=O)c1ccc(OC)c(Nc2ncc(-c3ccccc3)o2)c1`, the inhibition is 1.36%.

`CS(=O)(=O)CCNCc1coc(-c2ccc3ncnc(Nc4ccc(OCc5ccccc5)cc4)c3c2)c1`: the inhibition turned out to be 2.61%.

For the compound `N#Cc1c(NC(=O)CN2CCOCC2)sc2c1CCCC2`, the inhibition turned out to be 3.11%.

Turning to `COc1cccc(-n2ncc3c(N/N=C/c4ccc(F)cc4)ncnc32)c1`, the inhibition was 1.96%.

For the compound `O=C(O[C@H]1CN[C@H](C#Cc2cc3ncnc(Nc4ccc(Cc5ccccc5)cc4)c3s2)C1)N1CCOCC1`, the inhibition was 1.18%.

With `COc1cc2c(cc1Nc1nc(Nc3ccsc3C(N)=O)c3cc[nH]c3n1)N(C(=O)CN(C)C)CCC2(C)C`, the inhibition is 26.6%.

Take `CCc1nn2ncccc2c1-c1ccnc(NC2CC2)n1`: the inhibition is 1.44%.

As for `Cc1ccc(O)cc1Nc1ccnc2cc(-c3ccccn3)ccc12`, the inhibition turned out to be 5.49%.
